Measurements reported in PubChem BioAssay.
Activity calls are given as the source filed them. How the calls were made is not given here.

Assay: inhibition of 3D7 malaria parasite growth – strain 3D7 (AID 2306);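 further: 0% = DMSO wells and 100% = chloroquine plus artemisinin control wells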
Conditions: P. falciparum 3D7 erythrocytic growth, LDH absorbance, 72 h; at 2 µM; stronger effect = higher value

Growth inhibition, active:
O=C(NCCCCN1CCN(c2ccc3c(c2)CCC3)CC1)c1ccc(NC(=O)c2ccc(Cl)cc2)cc1 98%
O=C(NCc1cccnc1)C(c1cc2ccccc2o1)N1CCN(C(c2ccccc2)c2ccccc2)CC1 (stereo not given) 95%
O=C(Nc1cccc(CN2CCCN(Cc3cccnc3)CC2)c1)c1ccc(Cl)c(Cl)c1 84%
Cc1cc(N2CCN(C)CC2)nc2ccc(NC(=O)c3cccc(N(C)C)c3)cc12 85%
COc1ccc2nc(-c3ccc(C(=O)NCCCN4CCN(c5cc(Cl)ccc5OC)CC4)cc3OC)[nH]c2c1 101%
O=C(NCCN1Cc2ccccc2C1=O)c1ccc(Oc2ccc(C(=O)NCCN3Cc4ccccc4C3=O)cc2)cc1 99%
CN(C)Cc1cccc(-c2ccc(NC(=O)c3ccc4c(=O)n(C5CCCCC5)cnc4c3)cc2)c1 96%
COc1ccc(Br)cc1C1Nc2ccc3ccccc3c2C2=C1C(=O)CC(c1ccccc1)C2 (stereo not given) 101%
COc1cccc(NC(=O)Nc2ccc(Nc3nc(C)cc(N4CCCC4)n3)cc2)c1 101%
c1ccc(CN2CCC(NCc3ccc(-c4cccc(CNC5CCCC5)c4)cc3)CC2)cc1 101%
Clc1cccc(Cl)c1CCNCC1CCN(CC2CCCCC2)CC1 98%
Cc1c(Br)cc2[nH]c(-c3ccc(C(=O)NC4CCN(Cc5ccccc5)CC4)cc3)nc2c1C 102%
CC(C)(C)c1ccc(NC(=O)N[C@@H]2CCN(c3ccnc4ccccc34)C2)cc1 102%
C=Cc1sc(CNCCCNc2cc(=O)c3ccccc3[nH]2)c(C)c1Br 94%
CC(=O)N(C)c1cccc(C(=O)Nc2ccc(-c3cccc(-c4nc5c(C)cccc5[nH]4)c3)cc2)c1 97%
O=C(Nc1cccc(Cl)c1Cl)NC1CCN(Cc2cccc(O)c2)CC1 98%
CC(=O)Nc1cccc(C(=O)Nc2cccc(-c3ccc(-c4nc5c(C)cccc5[nH]4)cc3)c2)c1 95%
CCOC(=O)NC1=NC(C)(C)N(OCc2ccc(Cl)c(Cl)c2)C(NC(=O)OCC)=N1 98%
Cc1ncc([N+](=O)[O-])n1CCOC(=O)NC(Nc1ccc(Br)cc1)C(Cl)(Cl)Cl (stereo not given) 99%
O=S(=O)(Nc1cccc(CCN2CCCCC2CCN2CCCC2)c1)c1ccc(-c2ccccc2)cc1 (stereo not given) 99%
COc1cc2nc(NCc3nc4ccccc4[nH]3)nc(N)c2cc1OC 97%
CC(C)Sc1nc2c(c(=O)n1Cc1ccco1)C1(CCCC1)Cc1ccccc1-2 98%
c1ccc(OCCCCN2CCCCC2)cc1 95%
Cc1onc(-c2c(F)cccc2Cl)c1C(=O)Nc1ccccc1I 99%
O=C(NCCc1ccc(Cl)c(Cl)c1)C1CCCN(C(=O)c2ccc(O)c(-c3ccc(Cl)c(Cl)c3)c2)C1 (stereo not given) 96%
CCc1ccc(C(=O)NC(=O)c2ccccc2O)cc1 95%
O=C(/C=C/c1ccc(Cl)c(Cl)c1)NCCCCCCN1CCN(C(=O)Nc2cc(F)cc(F)c2)CC1 86%
CN(Cc1cccc(F)c1)C1CCN(c2cc(NC(=O)c3cccc(F)c3)ccn2)CC1 94%
COc1ccc2ncc(C#N)c(CCN3C[C@H](CNCc4ccccc4)[C@H](O)C3)c2n1 91%
N#Cc1ccc(N2CCN(C(=O)c3cccc(-c4noc(C(F)(F)F)n4)c3)CC2)nc1 84%
CCCCN(CCCC)CCC(O)C(=Cc1ccc(Cl)cc1Cl)c1ccc(C(F)(F)F)cc1N (stereo not given) 100%
CN1CCN(c2ccnc3ccc(NC(=O)Nc4cccc5c(-c6ccncc6)cccc45)cc23)CC1 100%
COc1ccccc1C1CCN(C2CCC(NC(=O)c3cc(-c4ccc(Cl)cc4)cs3)CC2)CC1 (stereo not given) 101%
NC(=O)c1ccc(-n2cnc3cc(F)ccc32)cc1OCc1ccccc1C(F)(F)F (tested in a mixture with another compound) 97%
COc1cc2nc(N3CCC(CNC(=O)c4ccc(-c5ccc(C#N)cc5C)cc4)CC3)nc(N)c2cc1OC 101%
O=C(Nc1cccc(CN2CCCN(Cc3cccc(O)c3)CC2)c1)c1ccc2ccccc2c1 97%
COc1ccccc1Cn1ccnc1SCC(=O)Nc1cccc(C(F)(F)F)c1 86%
c1ccc(CCNCc2ccc(-c3cccc(-c4nc5ccccc5[nH]4)c3)cc2)nc1 100%
c1ccc(CNc2cc(-c3ccccn3)nc(-c3ccccn3)n2)cc1 84%
CCCNCc1ccc(-c2ccc(CN(CCOC)C(=O)c3cnc(C)cn3)cc2)nc1 81%
